The list is not random: actives were taken first. Their share in the collection is about 2.3%.
aDG glyco up = alpha-DG glycosylation activation; AID 624168; hit rate 0.22% among 360,000; activation, % at 10 µM; Pro5-aDG cells, alpha-DG glycosylation AlphaScreen (IIH6); 0% Pro5, 100% B10-LARGE cell signal;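 active = activation of at least 8% versus controls, or a plate z-score of at least 8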;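 note: Pro5 are CHO cells carrying HIG-tagged alpha-DG that lacks glycosylation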
Cardio protect = modulators protecting cardiomyocytes from myocardial damage; H9c2 cardiomyocytes, H2O2 injury protection, ATPLite, 2 h; protection from H2O2 cell death, % at 20 µM; hit rate 0.63% among 360,000; AID 588492;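 active = compounds giving at least 50% protection of heart cells from peroxide-induced death in the single-dose screen, raw or plate-pattern-corrected value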;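 note: 0% = DMSO wells with peroxide and 100% = DMSO wells without peroxide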
MIN6 prolif = induces beta-cell replication in MIN6 cells; MIN6 cells proliferation, ATPlite luminescence, 48 h; cells starved in 0.2% serum; 100% = growth in 10% serum; proliferation, % at 10 µM; hit rate 0.29% among 330,000; AID 2380;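 active = compounds whose signal lies at least 3.5 SD above the mean of all wells on their plate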;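 note: 0% = DMSO-treated cells in low-serum medium and 100% = 10% serum control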
H9c2 TAG inh = triacylglycerol accumulation inhibition | H9c2 cells, Nile Red lipid (TAG) fluorescence; cells loaded with 200 µM oleic acid | inhibition, % at 12.5 µM | AID 651582 | hit rate 0.66% among 230,000;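 active = pattern-corrected inhibition of lipid staining of at least 50% with the nuclear-stain viability signal not falling by more than 50%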;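 note: 0% = DMSO wells and 100% = triacsin C control wells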
FAS TE block = FAS thioesterase (human) inhibition | P49327 | recombinant FAS-TE, OMFH fluorogenic substrate, fluorescence endpoint | inhibition, % at 15 µM | hit rate 0.67% among 360,000;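 active = compounds whose normalised, plate-corrected inhibition of enzyme fluorescence in the single-dose primary screen is 50% or more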;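 note: 0% = DMSO with enzyme and 100% = substrate without enzyme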
Calpain2 inh = calpain II (pig) inhibition | purified calpain II, fluorogenic peptide substrate, 30 min | AID 1236 | inhibition, % at 16 µM | hit rate 0.37% among 220,000;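 active = inhibition above about 50%, limit read from the data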
FAS-TE inh conf = confirmation of human fatty acid synthase thioesterase inhibitors; shares compounds with FAS TE block; recombinant FAS-TE, OMFH fluorogenic substrate, fluorescence; hit rate 45% among 2,300; AID 624325; inhibition, % at 15 µM;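 active = compounds inhibiting the enzyme by at least 50% at 15 µM in any one of the replicates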;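 note: 0% = enzyme with DMSO only and 100% = wells lacking enzyme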
* hit, by the source's call; . = not tested or not shown.

SMILES	aDG glyco up	Cardio protect	MIN6 prolif	H9c2 TAG inh	FAS TE block	Calpain2 inh	FAS-TE inh conf
O=C(Nc1ccc(Nc2ccccc2)cc1)c1cc([N+](=O)[O-])ccc1Cl	1.7	-7.4	-5.0	-1.9	59.4*	.	48.5*
CC(C)C(=O)N1CCC2(CC1)Oc1ccc(Cl)cc1C(=O)C21CC(c2ccc(Cl)cc2)=NO1 (centres undefined)	0.0	-12.8	-5.9	5.7	50.1*	-61.1	8.3
CC(C)C[C@@]12C(=O)N(c3ccc(Br)cc3)C(=O)N1[C@H](c1ccc(Br)cc1)[C@@H]1C(=O)N(C(C)(C)C)C(=O)[C@@H]12	0.5	-2.0	-5.0	39.1	75.3*	.	38.9*
CCc1ccc(NC(=O)c2ccc3c(=O)n4c(nc3c2)CCCCC4)cc1	0.3	-3.7	-4.2	11.9	7.6	32.6	.
Cc1ccc(C(C(=O)NC(C)(C)C)N(C(=O)CCC(=O)Nc2ccccn2)c2ccccc2F)cc1 (centres undefined)	0.3	3.1	-0.2	.	2.7	.	.
CC(C)NC(=O)N(C)C[C@@H]1OCc2cnnn2CCCC(=O)N([C@H](C)CO)C[C@H]1C	0.0	5.1	.	6.6	-7.8	.	.
COc1ccc(C2CC23N=C(c2ccccc2)OC3=O)cc1 (centres undefined)	-0.2	5.3	.	.	85.1*	27.5	95.8*
CCCn1c(SCC(=O)Nc2ccccc2-c2ccccc2)nnc1-c1ccoc1C	0.0	-7.2	-2.4	24.1	59.8*	21.9	74.2*
CC1CCCCN1C(=O)COC(=O)c1cc([N+](=O)[O-])ccc1N1CCOCC1 (centres undefined)	0.6	-2.9	-1.9	15.9	53.7*	.	56.9*
O=C(NNC(=O)C12CC3CC(CC(C3)C1)C2)c1cccc([N+](=O)[O-])c1	0.1	-0.8	0.0	.	22.3	.	.
CCCCn1c(CN2CCN(c3cccc(Cl)c3)CC2)nc2c1c(=O)n(C)c(=O)n2C	1.1	-14.3	-5.7	.	70.7*	-63.2	54.4*
CC[C@@H]1C(c2cccc(Cl)c2)=NN(c2ccc(Br)cc2)[C@H]1C(=O)N1CCOC1=O	0.6	-2.9	.	3.6	41.9	.	.
Cc1ccc(N(C(=O)Cn2nnc3ccccc32)C(C(=O)NC2CCCCC2)c2cn(C)nc2C)cc1 (centres undefined)	0.1	0.6	-2.3	.	16.0	-38.6	.
Cc1cc(Br)cn2c(Cc3ccsc3)c(-c3ccc(Cl)cc3)nc12	-0.4	-2.9	.	.	16.6	.	.
O=C(Nc1nc(-c2ccc3ccccc3c2)cs1)C1CCN(S(=O)(=O)c2cccs2)CC1	2.5	-6.8	-3.7	.	87.6*	-40.6	6.6
O=C(COc1ccc2c3c(c(=O)oc2c1)CCC3)N1CCN(c2ccccc2)CC1	0.4	0.3	-1.6	.	50.5*	.	34.3*
CC(NC(=O)Cn1cc([N+](=O)[O-])cn1)c1ccc(C(C)(C)C)cc1 (centres undefined)	0.1	-0.8	-1.9	2.2	75.7*	.	55.4*
CC(OC(=O)c1cccc([N+](=O)[O-])c1)C(=O)N1CCc2ccccc21 (centres undefined)	-0.3	1.3	-3.2	8.9	77.3*	.	58.7*
O=C(NNS(=O)(=O)c1ccc([N+](=O)[O-])cc1)c1ccc([N+](=O)[O-])cc1	-0.2	-1.5	-6.4	.	73.6*	.	77.1*
COc1cc(C(=O)Oc2ccccc2/C=N/NC(=O)c2ccc(Cl)cc2)cc(OC)c1OC	1.1	33.0	0.0	21.7	54.2*	14.7	21.6
Cc1ccc(O)c(C(=O)CC(=O)c2ccccc2Cl)c1	2.2	11.0	-2.5	-6.7	11.8	31.5	.
OC[C@@H]1CN(Cc2ccccc2)C[C@H](n2cnc3c(NC4CC4)ncnc32)O1	0.0	2.6	.	5.6	-5.3	.	.
Cc1ccc2nc(/N=C(\N)NC(=O)N3c4ccccc4Sc4ccccc43)nc(C)c2c1	-0.1	-2.9	-2.8	.	55.2*	-39.6	-4.7
Cc1ccccc1CS(=O)(=O)c1nnc([C@H](Cc2ccccc2)NC(=O)OC(C)(C)C)o1	-0.2	-18.7	-5.7	.	63.6*	15.7	26.8*
CC(/C=N/NC(=O)c1nnn(-c2nonc2N)c1CN1CCCCC1)=C\c1ccccc1	0.3	3.1	-5.8	0.6	16.6	.	.
SMILES	aDG glyco up	Cardio protect	MIN6 prolif	H9c2 TAG inh	FAS TE block	Calpain2 inh	FAS-TE inh conf
CS(=O)(=O)N1CCc2cc(-c3csc(NC(=O)Cc4ccccc4)n3)ccc21	0.1	-1.5	-2.3	.	64.5*	-29.9	58.4*
COC(=O)c1ccc(N(C(=O)CNC(=O)c2ccco2)C(C(=O)NCC2CCCO2)c2ccc(OC)c(OC)c2)cc1 (centres undefined)	0.1	3.0	2.4	.	-4.6	.	.
C=CC[C@H](CC(=O)N(CCO)Cc1ccccc1)C(=O)NCCOC(=O)[C@@H](CC=C)CC(=O)OC(C)(C)C	0.2	0.5	-2.5	-2.7	-8.1	.	.
CNCCCOc1cccc(Oc2ccccc2)c1	4.1	1.4	-4.7	.	-3.5	34.9	.
Cc1ccc(C)c(S(=O)(=O)N2CCN(C(=O)Cc3ccc(S(=O)(=O)N4CCOCC4)s3)CC2)c1	0.0	-3.2	4.0	0.9	69.4*	.	63.0*
COc1ccc(/C=N/NC(=O)CCSc2nc3ccccc3s2)cc1OC	-0.1	7.3	1.0	.	10.9	-3.2	.
O=C(Nc1cc(Oc2ccc(Cl)cc2)cc([N+](=O)[O-])c1)c1ccco1	0.0	-11.0	-2.3	.	56.4*	10.5	45.1
CCc1nnc(NC(=O)CCN2C(=O)/C(=C/c3cc(OC)c(OC)c(OC)c3)SC2=S)s1	0.1	3.3	0.0	.	-10.7	.	.
CCCn1nc(NC(=O)c2cccs2)c2cc3ccccc3nc21	-0.1	8.5	-0.8	-6.2	-6.7	-27.5	.
CCOC(=O)c1ccc(NC(=O)c2ncn3c2C(=O)NC[C@@H]3C)cc1	-0.1	-5.2	.	16.9	0.4	.	.
C[C@@]12C(=O)Nc3cc(Cl)ccc3C(=O)N1[C@H]1c3ccccc3OC[C@@H]1[C@@H]2c1ccccc1	0.2	-15.9	-8.6	3.4	86.8*	.	37.4
COc1cc(C2C3=C(CC(C)(C)CC3=O)Nc3ccccc3N2C(C)=O)cc(OC)c1OC (centres undefined)	0.1	2.1	-0.7	3.4	-4.9	.	.
Cc1c(Cl)c(=O)oc2cc(OCC(=O)N3CCCC(C)C3)ccc12 (centres undefined)	-0.5	1.5	3.2	2.6	63.9*	.	63.1*
O=[N+]([O-])c1ccc(Cl)c(/C=N/Nc2nc(N3CCOCC3)nc(N3CCOCC3)n2)c1	0.1	20.9	2.6	23.8	50.7*	23.1	5.0
O=[N+]([O-])c1cccc(OCCN2CCC(Cc3ccccc3)CC2)c1	0.1	-4.1	-3.9	-7.3	63.1*	.	67.3*

Screening results from PubChem.
